Holding throughout (assay): NCI-60 one-dose screen, 48 h (100 = growth as untreated, 0 = no growth, -100 = all killed)
One assay has as its system T-47D breast. To be noted: 10 µM.
The next assay concerns BT-549 breast. The note with it: 10 µM.
For the next assay, the system named is MDA-MB-435 melanoma. To be noted: 10 µM.
The subject of another assay is SW-620 colon. To be noted: 10 µM.
In a further assay the test system is MCF7 breast. To be noted: 10 µM unless noted.
In another assay the test system is HCT-116 colon. To be noted: 10 µM.
A further assay deals with KM12 colon. To be noted: 10 µM.

About 83,000 compounds went through this panel and 20% of them were active in at least one assay; those are over-represented in the sample as a whole.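 Testing used 96-well plates and a 48-hour single-concentration exposure. Example: -40 means 40% of the starting cells died.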 A number with no mark means an inactive call. Active and inactive are the calls of the source. How the source made its calls: active means growth percent below 10; inactive means the rest.

Consider `Oc1ccc(Cc2ccccc2)c2cccnc12`, for which the growth is 25.3% with T-47D breast; 11% with BT-549 breast; 32.2% in the assay on MDA-MB-435 melanoma; 31.4% in the assay on SW-620 colon; 14.1% with MCF7 breast; 7.1% (active) in the assay with HCT-116 colon. In the assay with KM12 colon, the growth is 24.8%.

As to `CCOc1ccc(Br)cc1/C=N\N=C\c1cc(Br)ccc1OCC`, the growth in the assay with T-47D breast was 93%; in the assay on BT-549 breast, 108%; with MDA-MB-435 melanoma it was 103%; with SW-620 colon it was 101%; in the assay on MCF7 breast it was 101%; in the assay on HCT-116 colon, 97.8%. In the assay on KM12 colon, the growth was 94.2%.

On to `CC(=O)c1cc2c(cc1F)C(C)(C)CCC2(C)C`, for which the growth with T-47D breast was 109%; with BT-549 breast it was 101%; in the assay with MDA-MB-435 melanoma, 106%; in the assay with SW-620 colon, 102%; in the assay with MCF7 breast, 101%; with HCT-116 colon it was 94.4%. In the assay with KM12 colon, the growth is 107%.

As to `O=c1cc(-c2ccccc2)oc2c1ccc1ccccc12`, the growth in the assay with T-47D breast was 72%; in the assay on BT-549 breast, 97.6%; with MDA-MB-435 melanoma, 88.6%; in the assay on SW-620 colon, 99.2%; with MCF7 breast it was 67.3%; with HCT-116 colon, 85.5%. In addition, the growth in the assay on KM12 colon is 98.8%.

As to `O=[N+]([O-])c1ccccc1S(=O)c1ccccc1[N+](=O)[O-]`, the growth was 73.1% in the assay on T-47D breast; 95.3% in the assay with BT-549 breast; 72.2% in the assay on MDA-MB-435 melanoma; 44.6% in the assay on SW-620 colon; 95.2% in the assay on MCF7 breast; 51.8% in the assay with HCT-116 colon. For the same molecule, in the assay with KM12 colon, the growth was 88.1%.

With `OC(c1ccccn1)C(O)c1ccccn1` (centres undefined), the growth in the assay with T-47D breast is 109%; in the assay with BT-549 breast it was 106%; in the assay with MDA-MB-435 melanoma, 115%; in the assay on SW-620 colon, 109%; in the assay on MCF7 breast, 101%; in the assay on HCT-116 colon, 106%. The growth with KM12 colon was 109%.

Take `COc1cc(CCN=Cc2ccccc2O)c([N+](=O)[O-])cc1OC`: the growth in the assay with T-47D breast is 97.9%; in the assay with BT-549 breast it was 91.2%; with MDA-MB-435 melanoma, 110%; with SW-620 colon, 104%; with MCF7 breast, 104%; with HCT-116 colon, 95%. For the same molecule, the growth in the assay on KM12 colon is 107%.

Regarding `CC(=O)Nc1ccc(NC(C)=O)c2c1C(=O)c1ccccc1C2=O`, the growth in the assay on T-47D breast is 81.2%; in the assay with BT-549 breast, 36.4%; with MDA-MB-435 melanoma, 107%; in the assay with SW-620 colon, 91%; in the assay on MCF7 breast it was 87.3%; in the assay on HCT-116 colon, 79.3%. Further, the growth in the assay with KM12 colon is 94.5%.

For `CC(C)CCCC(=O)O`, the growth in the assay with T-47D breast was 104%; with BT-549 breast, 108%; with MDA-MB-435 melanoma it was 105%; in the assay with SW-620 colon it was 100%; in the assay with MCF7 breast, 96%; in the assay on HCT-116 colon, 107%. In the assay with KM12 colon, the growth is 102%.

`Cc1cc(=O)[nH]c(NN=C2CCCC2)n1`: the growth in the assay with T-47D breast was 103%; in the assay with BT-549 breast it was 122%; in the assay on MDA-MB-435 melanoma, 110%; in the assay on SW-620 colon it was 111%; with MCF7 breast it was 104%; in the assay with HCT-116 colon, 107%. Also, in the assay with KM12 colon, the growth was 110%.

In the case of `O=C1c2ccccc2C(=O)N1OCc1ccccc1`, the growth was 92.1% with T-47D breast; 118% in the assay with BT-549 breast; 110% in the assay on MDA-MB-435 melanoma; 107% in the assay on SW-620 colon; 99.5% in the assay on MCF7 breast; 99.8% in the assay with HCT-116 colon. Besides, in the assay on KM12 colon, the growth is 105%.

For `CCCCCCCCOC(=O)c1ccccn1`, the growth in the assay with T-47D breast was 96.4%; in the assay with BT-549 breast, 94.5%; with MDA-MB-435 melanoma, 116%; in the assay with SW-620 colon it was 98.3%; in the assay with MCF7 breast, 96.2%; in the assay on HCT-116 colon it was 94.2%. Besides, the growth in the assay on KM12 colon was 103%.

On to `CCC(C#N)(CC)c1ccccc1`, for which the growth in the assay with T-47D breast was 95.3%; in the assay with BT-549 breast it was 100%; with MDA-MB-435 melanoma, 104%; in the assay on SW-620 colon, 104%; in the assay on MCF7 breast, 95.4%; in the assay on HCT-116 colon, 105%. In the assay on KM12 colon, the growth was 106%.

For the molecule `NNc1ccccc1C(=O)O`, the growth in the assay on T-47D breast is 107%; in the assay with BT-549 breast it was 103%; in the assay with MDA-MB-435 melanoma, 116%; in the assay with SW-620 colon it was 101%; in the assay with MCF7 breast, 104%; in the assay on HCT-116 colon, 112%. For the same molecule, the growth in the assay on KM12 colon was 108%.

Take `O=C(N/N=C/c1ccccc1O)Nc1nn[nH]n1`: the growth was 105% with T-47D breast; 111% with BT-549 breast; 98.3% in the assay on MDA-MB-435 melanoma; 101% with SW-620 colon; 88.6% in the assay with MCF7 breast; 89% in the assay with HCT-116 colon. Further, the growth with KM12 colon is 114%.

`OCCN1CCOCC1`: the growth in the assay on T-47D breast was 106%; in the assay with BT-549 breast it was 115%; in the assay on MDA-MB-435 melanoma, 116%; with SW-620 colon, 113%; with MCF7 breast, 94.8%; in the assay on HCT-116 colon, 97.2%. In addition, in the assay on KM12 colon, the growth is 111%.

For `O=[N+]([O-])c1ccccc1N=Nc1ccc(O)cc1O`, the growth in the assay on T-47D breast was 104%; in the assay with BT-549 breast, 101%; in the assay on MDA-MB-435 melanoma, 120%; in the assay with SW-620 colon, 116%; with MCF7 breast, 94.7%; in the assay on HCT-116 colon, 100%. The growth in the assay on KM12 colon was 110%.

Source of the values: PubChem BioAssay (NCI).
